High-throughput results from PubChem BioAssay.
Tau fluor cs – Counterscreen qHTS for Inhibitors of Tau Fibril Formation, Fluorescence Polarization. tau K18 P301L Alexa594 fluorescence, heparin fibrillization. Potency, µM (doses to about 57.7 µM), for inactives: top-dose activity change, negative = decrease. 0.93% of 280,000 active. AID 1463, 2008; further: nearly all actives have a fitted effect of over 55% in size
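Human K18 P301L tau (15 uM unlabeled plus 0.24 uM Alexa 594-labeled, final) in 100 mM sodium acetate pH 7 was mixed with compound and 20 uM heparin and incubated 6 hr at 37 C.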
RGS12 GoLoco inh – qHTS Assay for Inhibitors of RGS12 GoLoco Motif Activity (Red Fluorophore). Guanine nucleotide-binding protein G(i) subunit alpha-1 (Homo sapiens), P63096. AID 880, 2007. Potency, µM (titrated, usually from 61.6 µM), for inactives: at the top dose activity, negative = inhibition, usual class: inhibitors. 0.44% of 230,000 active. Gai1:RGS12 GoLoco peptide FP, rhodamine, 10 min; active means well fitted inhibition curve with a large enough effect, not every such curve was filed as active; inactive means no such curve, though single readings can be large or run the other way; further: nearly all actives have a fitted effect of over 30% in size
Target sequence (P63096 whole entry, looked up): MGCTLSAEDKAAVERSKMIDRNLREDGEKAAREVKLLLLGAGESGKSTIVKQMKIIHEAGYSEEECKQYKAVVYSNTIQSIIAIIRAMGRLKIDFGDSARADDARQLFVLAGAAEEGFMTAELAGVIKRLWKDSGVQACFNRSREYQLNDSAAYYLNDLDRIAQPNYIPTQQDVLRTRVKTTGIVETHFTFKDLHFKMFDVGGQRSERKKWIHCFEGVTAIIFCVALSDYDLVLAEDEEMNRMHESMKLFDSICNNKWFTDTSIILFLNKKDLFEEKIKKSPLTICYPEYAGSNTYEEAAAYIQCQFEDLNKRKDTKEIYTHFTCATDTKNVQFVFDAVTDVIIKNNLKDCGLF
Tau fibril FP – qHTS for Inhibitors of Tau Fibril Formation, Fluorescence Polarization | K18 P301L tau heparin fibrillization, Alexa594 FP, 6 h | Potency, µM (titrated, usually from 57.7 µM), inactives show at the highest dose activity, negative = inhibition, actives largely listed as inhibitors | 0.39% of 280,000 active | AID 1468, 2008; further: nearly all actives have a fitted effect of over 55% in size
Target sequence (P10636 561-689 P618L limits assumed): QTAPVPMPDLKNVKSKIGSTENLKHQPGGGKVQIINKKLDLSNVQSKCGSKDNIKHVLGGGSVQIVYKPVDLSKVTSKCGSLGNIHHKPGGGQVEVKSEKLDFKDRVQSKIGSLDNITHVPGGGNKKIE
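Steps: dispense K18 P301L tau (15 uM plus 0.24 uM Alexa 594 tracer, final) in pH 7 sodium acetate; add compound; add heparin (20 uM final); incubate 6 hr, 37 C; add ThT (30 uM final); after 1 hr ambient, read FP.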
Tau ThT inhib – qHTS for Inhibitors of Tau Fibril Formation, Thioflavin T Binding; Potency, µM (series often up to 57.4 µM), for inactives: at the highest dose activity, negative = inhibition, most hits filed as inhibitors; Microtubule-associated protein tau (Homo sapiens), P10636; AID 1460, 2008; 2.1% of 270,000 active; recombinant tau K18 P301L (four-repeat tau fragment), heparin-induced fibrillization, ThT fluorescence; further: nearly all actives have a fitted effect of over 55% in size
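In this qHTS, human K18 P301L tau is incubated with compound and heparin for 6 hr at 37 C, and Thioflavin T fluorescence then reports fibril load.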
JMJD2E inh – qHTS Assay for Inhibitors of Human Jumonji Domain Containing 2E (JMJD2E) | Lysine-specific demethylase 4E (Homo sapiens), B2RXH2 | JMJD2E catalytic domain, FDH-coupled NADH fluorescence (FDH is formaldehyde dehydrogenase) | Potency, µM (doses to about 57.1 µM), without a hit: at the top dose activity change, negative = inhibition, actives largely listed as inhibitors | 1.6% of 230,000 active; active means well fitted inhibition curve with a large enough effect, not every such curve was filed as active; inconclusive means small, poorly fitted or top-dose-only effect, or another doubt; inactive means no such curve, though single readings can be large or run the other way;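 further: 0% = wells with enzyme and -100% = buffer wells without enzyme; nearly all actives have a fitted effect of over 50% in size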
Active calls of the source: *; [ ] = another dose, or the depositor's remark. Hits are enriched below; roughly 3.4% of the tested compounds scored in any of these assays. Unless noted, the call rests on the fitted dose curve; in most records, active means well fitted curve in the direction sought with a large enough effect; inconclusive means small, poorly fitted or top-dose-only effect, or another doubt; inactive means no such curve, though single readings can be large; an effect the other way counts as inactive or inconclusive. Unless noted, on the % scale 0 is the no-effect control and ±100 the full control effect; potency means the concentration at half of the fitted maximal effect.

For CC1C/C(=C\c2cccnc2)C(=O)/C(=C/c2cccnc2)C1 (centres undefined) the results were Tau fluor cs -16%, RGS12 GoLoco inh 7%, Tau fibril FP inconclusive, Tau ThT inhib 7.1µM* and JMJD2E inh 3%.
For CCCCCC(=O)Nc1nc(C)c(-c2csc(Nc3ccc(Cl)cc3)n2)s1 the results were Tau fluor cs 10µM*[quencher], RGS12 GoLoco inh 45%, Tau fibril FP 8%, Tau ThT inhib 11µM* and JMJD2E inh inconclusive.
For CC(C)CCNC(=O)CN1C(=O)CCn2nc(-c3cn(C)c4ccccc34)cc21 the results were Tau fluor cs -22%, Tau fibril FP 8% and Tau ThT inhib -7%.
For CC1=CC(c2ccccc2)n2nc(NS(=O)(=O)c3ccc(C)cc3)nc2N1 (centres undefined) the results were Tau fluor cs inconclusive, Tau fibril FP inconclusive, Tau ThT inhib 11µM* and JMJD2E inh 10%.
Screening CN1c2ccccc2C(C)(C)[C@]12C=Cc1cc(O)ccc1O2 returned Tau fluor cs inconclusive, RGS12 GoLoco inh 67%, Tau fibril FP -1%, Tau ThT inhib 22µM* and JMJD2E inh -11%.
For Cc1ccc(Nc2nc(-c3sc(NC(=O)c4ccc([N+](=O)[O-])cc4)nc3C)cs2)cc1 the results were Tau fluor cs inconclusive, RGS12 GoLoco inh 4%, Tau fibril FP 4%, Tau ThT inhib 3.2µM* and JMJD2E inh 6%.
CCOc1ccc(NC(=O)C(CC)n2nc(-c3ccc(C)c(C)c3)ccc2=O)cc1 (centres undefined) was read as Tau fluor cs -20%, Tau fibril FP 3% and Tau ThT inhib -5%.
CC(C)(O)C1Cc2cc(/C=C/C(=O)O)c(O)cc2O1 (centres undefined) was read as Tau fluor cs -11%, RGS12 GoLoco inh 28µM*, Tau fibril FP -5%, Tau ThT inhib -12% and JMJD2E inh inconclusive.
Screening CCC(Sc1ncc(S(=O)(=O)c2ccc(Cl)cc2)c(=O)[nH]1)C(=O)Nc1ccc(OC)cc1 (centres undefined) returned Tau fluor cs -8%, Tau fibril FP 7% and Tau ThT inhib -10%.
For COC(=O)c1c(OC)cc2c(c1C)Oc1c(Cl)c(O)c(Cl)c(C)c1C(=O)O2 the results were Tau fluor cs -16%, RGS12 GoLoco inh -1%, Tau fibril FP 1%, Tau ThT inhib inconclusive and JMJD2E inh -5%.
`N#Cc1c(N)oc(-c2ccccc2)c1-c1ccccc1` gave Tau fluor cs -12%, RGS12 GoLoco inh 9%, Tau fibril FP -1%, Tau ThT inhib -20% and JMJD2E inh -18%.
Cc1cc(N2CCN(C)CC2)nc2ccc(NC(=S)N3CCCCC3)cc12 was read as Tau fluor cs inconclusive, RGS12 GoLoco inh -2%, Tau fibril FP 5%, Tau ThT inhib inconclusive and JMJD2E inh inconclusive.
CC(C)/C(=N/[N+](C)(C)C)c1ccccc1 was read as RGS12 GoLoco inh 2.8µM*.
Screening O=C(Nc1cc(Cl)cc(Cl)c1)c1ccc(F)c(S(=O)(=O)N2CCCC2)c1 returned Tau fluor cs inconclusive, Tau fibril FP 14µM* and Tau ThT inhib -5%.
COc1ccc(-c2nnc(-c3cccs3)o2)cc1OC was read as Tau fluor cs -6%, RGS12 GoLoco inh 2%, Tau fibril FP -3%, Tau ThT inhib -17% and JMJD2E inh inconclusive.
Screening CCc1ccc(NC(=O)Nc2cn(C)c(=O)c3ccccc23)cc1 returned Tau fluor cs inconclusive, Tau fibril FP 0% and Tau ThT inhib inconclusive.
